{"source": "PubChem BioAssay (NCATS)", "note": "Records with an inconclusive call do not appear. Values without a mark were called inactive. Calls of active or inactive are those of the source. Calls follow the shape of the dose curve; as a rule, active = well fitted inhibition curve with a large enough effect; inconclusive = small, poorly fitted or top-dose-only effect; inactive = flat fitted curve, though single readings scatter. Potency is read from the fitted curve at half-maximal effect.", "data": [{"tested_on": "CP286", "experiment": "qHTS profiling for inhibitors of Plasmodium falciparum proliferation (AID 504749); also: nearly all actives have a fitted effect of over 60% in size;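 as to activity, negative = inhibition: 0% = DMSO vehicle and full inhibition = artemisinin control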", "conditions": "P. falciparum in erythrocytes, SYBR Green DNA, 72 h; series mostly up to 28.7 µM; activity, negative = inhibition: at the top concentration", "method_in_brief": "(§1)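 Fluorescence of SYBR Green-bound parasite DNA, read at 485/535 nm, served as the growth measure. Infected erythrocytes were cultured with compound 72 h; artemisinin (0.29 uM) and DMSO wells defined the normalization range.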", "values": [{"smiles": "COC(=O)Nc1nc2ccc(C(=O)c3cccs3)cc2[nH]1", "activity, negative = inhibition": "1.27%"}, {"smiles": "Clc1ccccc1C(c1ccccc1)(c1ccccc1)n1ccnc1", "Potency": "1.58 µM (active)"}, {"smiles": "Cc1cn([C@H]2C=C[C@@H](CO)O2)c(=O)[nH]c1=O", "activity, negative = inhibition": "-0.117%"}, {"smiles": "CCOC(=O)c1ncn2c1CN(C)C(=O)c1cc(F)ccc1-2", "activity, negative = inhibition": "0.118%"}, {"smiles": "CCC1(c2ccccc2)C(=O)NCNC1=O", "activity, negative = inhibition": "-27%"}, {"smiles": "CCCCc1oc2ccccc2c1C(=O)c1cc(I)c(OCCN(CC)CC)c(I)c1", "Potency": "11.2 µM (active)"}, {"smiles": "O=C1c2c(O)ccc(O)c2C(=O)c2c(NCCNCCO)ccc(NCCNCCO)c21", "Potency": "1.12 µM (active)"}, {"smiles": "O=C(c1ccc(OCCN2CCCCC2)cc1)c1c(-c2ccc(O)cc2)sc2cc(O)ccc12", "Potency": "3.55 µM (active)"}, {"smiles": "O=c1c(O)c(-c2ccc(O)c(O)c2)oc2cc(O)cc(O)c12", "Potency": "11.2 µM (active)"}, {"smiles": "CN(Cc1cnc2nc(N)nc(N)c2n1)c1ccc(C(=O)N[C@@H](CCC(=O)O)C(=O)O)cc1", "Potency": "0.158 µM (active)"}, {"smiles": "CC(C)NCC(O)COc1ccc(CCOCC2CC2)cc1", "note": "(stereo not given)", "activity, negative = inhibition": "-6.85%"}, {"smiles": "Nc1nc2c(ncn2COC(CO)CO)c(=O)[nH]1", "activity, negative = inhibition": "-0.942% [at 12.8 µM]"}, {"smiles": "COc1ccc(CCN(C)CCCC(C#N)(c2ccc(OC)c(OC)c2)C(C)C)cc1OC", "note": "(stereo not given)", "activity, negative = inhibition": "0.445%"}, {"smiles": "CN1CCC(=C2c3ccccc3CC(=O)c3sccc32)CC1", "activity, negative = inhibition": "-27.7%"}, {"smiles": "O=C(Nc1ccc([N+](=O)[O-])cc1Cl)c1cc(Cl)ccc1O", "Potency": "1.78 µM (active)"}, {"smiles": "OCCN1CCN(CCCN2c3ccccc3Sc3ccc(C(F)(F)F)cc32)CC1", "Potency": "2.51 µM (active)"}, {"smiles": "COc1nc(C)nc(Cl)c1NC1=NCCN1", "activity, negative = inhibition": "-0.0298% [at 12.8 µM]"}, {"smiles": "Cc1ccc(-c2cc(C(F)(F)F)nn2-c2ccc(S(N)(=O)=O)cc2)cc1", "Potency": "8.91 µM (active)"}, {"smiles": "CC(C)(Oc1ccc(C2CC2(Cl)Cl)cc1)C(=O)O", "note": "(stereo not given)", "activity, negative = inhibition": "0.237%"}, {"smiles": "NC12CC3CC(CC(C3)C1)C2", "activity, negative = inhibition": "-0.178%"}, {"smiles": "CC[C@@]1(O)C(=O)OCc2c1cc1n(c2=O)Cc2cc3c(CN(C)C)c(O)ccc3nc2-1", "Potency": "5.62 µM (active)"}, {"smiles": "COc1ccccc1OCCNCC(O)COc1cccc2[nH]c3ccccc3c12", "note": "(stereo not given)", "Potency": "10 µM (active)"}, {"smiles": "CN(C)C(=N)N=C(N)N", "activity, negative = inhibition": "-7.77% [at 12.8 µM]"}, {"smiles": "CC12CC3CC(C)(C1)CC(N)(C3)C2", "activity, negative = inhibition": "0.493%"}, {"smiles": "CC(C)NCC(O)c1ccc(O)c(O)c1", "note": "(stereo not given)", "activity, negative = inhibition": "-4.98%"}, {"smiles": "CC(=O)OCC(CCn1cnc2cnc(N)nc21)COC(C)=O", "activity, negative = inhibition": "0.415%"}, {"smiles": "CCOC(=O)Nc1ccc(NCc2ccc(F)cc2)nc1N", "Potency": "8.91 µM (active)"}]}, {"tested_on": "CP291", "experiment": "qHTS profiling for inhibitors of Plasmodium falciparum proliferation (AID 504749)", "conditions": "P. falciparum in erythrocytes, SYBR Green DNA, 72 h; series mostly up to 28.7 µM; activity, negative = inhibition: at the top concentration", "method_in_brief": "as §1", "values": [{"smiles": "COC(=O)Nc1nc2ccc(C(=O)c3cccs3)cc2[nH]1", "activity, negative = inhibition": "-11.2%"}, {"smiles": "Clc1ccccc1C(c1ccccc1)(c1ccccc1)n1ccnc1", "Potency": "2.03 µM (active)"}, {"smiles": "Cc1cn([C@H]2C=C[C@@H](CO)O2)c(=O)[nH]c1=O", "activity, negative = inhibition": "2.58%"}, {"smiles": "CCOC(=O)c1ncn2c1CN(C)C(=O)c1cc(F)ccc1-2", "activity, negative = inhibition": "-15.7%"}, {"smiles": "CCC1(c2ccccc2)C(=O)NCNC1=O", "activity, negative = inhibition": "-0.662%"}, {"smiles": "CC#C[C@]1(O)CC[C@H]2[C@@H]3CCC4=CC(=O)CCC4=C3[C@@H](c3ccc(N(C)C)cc3)C[C@@]21C", "Potency": "16.9 µM (active)"}, {"smiles": "O=C1c2c(O)ccc(O)c2C(=O)c2c(NCCNCCO)ccc(NCCNCCO)c21", "Potency": "6.42 µM (active)"}, {"smiles": "CN(Cc1cnc2nc(N)nc(N)c2n1)c1ccc(C(=O)N[C@@H](CCC(=O)O)C(=O)O)cc1", "activity, negative = inhibition": "-1.15%"}, {"smiles": "CC(C)NCC(O)COc1ccc(CCOCC2CC2)cc1", "note": "(stereo not given)", "activity, negative = inhibition": "-1.88%"}, {"smiles": "Nc1nc2c(ncn2COC(CO)CO)c(=O)[nH]1", "activity, negative = inhibition": "2.14% [at 12.8 µM]"}, {"smiles": "O=C(Nc1ccc([N+](=O)[O-])cc1Cl)c1cc(Cl)ccc1O", "Potency": "1.2 µM (active)"}, {"smiles": "Clc1ccc2c(c1)C(N1CCNCC1)=Nc1ccccc1O2", "activity, negative = inhibition": "-13.2%"}, {"smiles": "OCCN1CCN(CCCN2c3ccccc3Sc3ccc(C(F)(F)F)cc32)CC1", "Potency": "8.49 µM (active)"}, {"smiles": "Clc1ccc(C(c2ccccc2Cl)C(Cl)Cl)cc1", "note": "(stereo not given)", "activity, negative = inhibition": "-22%"}, {"smiles": "COc1nc(C)nc(Cl)c1NC1=NCCN1", "activity, negative = inhibition": "-4.47% [at 12.8 µM]"}, {"smiles": "CC(C)(Oc1ccc(C2CC2(Cl)Cl)cc1)C(=O)O", "note": "(stereo not given)", "activity, negative = inhibition": "-2.3%"}, {"smiles": "NC12CC3CC(CC(C3)C1)C2", "activity, negative = inhibition": "-5.9%"}, {"smiles": "CC[C@@]1(O)C(=O)OCc2c1cc1n(c2=O)Cc2cc3c(CN(C)C)c(O)ccc3nc2-1", "Potency": "4.78 µM (active)"}, {"smiles": "CC12CC3CC(C)(C1)CC(N)(C3)C2", "activity, negative = inhibition": "-2.97%"}, {"smiles": "CC(C)NCC(O)c1ccc(O)c(O)c1", "note": "(stereo not given)", "activity, negative = inhibition": "0.305%"}, {"smiles": "CC(=O)OCC(CCn1cnc2cnc(N)nc21)COC(C)=O", "activity, negative = inhibition": "-1.42%"}]}, {"tested_on": "CP297", "experiment": "qHTS profiling for inhibitors of Plasmodium falciparum proliferation (AID 504749)", "conditions": "P. falciparum in erythrocytes, SYBR Green DNA, 72 h; series mostly up to 28.7 µM; activity, negative = inhibition: at the top concentration", "method_in_brief": "as §1", "units": {"activity, negative = inhibition": "%"}, "values": [{"smiles": "COC(=O)Nc1nc2ccc(C(=O)c3cccs3)cc2[nH]1", "activity, negative = inhibition": 4.6}, {"smiles": "Clc1ccccc1C(c1ccccc1)(c1ccccc1)n1ccnc1", "Potency": "0.455 µM (active)"}, {"smiles": "Cc1cn([C@H]2C=C[C@@H](CO)O2)c(=O)[nH]c1=O", "activity, negative = inhibition": 1.98}, {"smiles": "CCOC(=O)c1ncn2c1CN(C)C(=O)c1cc(F)ccc1-2", "activity, negative = inhibition": -0.444}, {"smiles": "CCC1(c2ccccc2)C(=O)NCNC1=O", "activity, negative = inhibition": 11.6}, {"smiles": "CC#C[C@]1(O)CC[C@H]2[C@@H]3CCC4=CC(=O)CCC4=C3[C@@H](c3ccc(N(C)C)cc3)C[C@@]21C", "Potency": "12 µM (active)"}, {"smiles": "O=C1c2c(O)ccc(O)c2C(=O)c2c(NCCNCCO)ccc(NCCNCCO)c21", "Potency": "6.42 µM (active)"}, {"smiles": "O=C(c1ccc(OCCN2CCCCC2)cc1)c1c(-c2ccc(O)cc2)sc2cc(O)ccc12", "Potency": "12 µM (active)"}, {"smiles": "CN(Cc1cnc2nc(N)nc(N)c2n1)c1ccc(C(=O)N[C@@H](CCC(=O)O)C(=O)O)cc1", "activity, negative = inhibition": 3.57}, {"smiles": "CC(C)NCC(O)COc1ccc(CCOCC2CC2)cc1", "note": "(stereo not given)", "activity, negative = inhibition": -1.57}, {"smiles": "COc1ccc(CCN(C)CCCC(C#N)(c2ccc(OC)c(OC)c2)C(C)C)cc1OC", "note": "(stereo not given)", "activity, negative = inhibition": -1.83}, {"smiles": "O=C(Nc1ccc([N+](=O)[O-])cc1Cl)c1cc(Cl)ccc1O", "Potency": "8.49 µM (active)"}, {"smiles": "CC(C)(Oc1ccc(C2CC2(Cl)Cl)cc1)C(=O)O", "note": "(stereo not given)", "activity, negative = inhibition": 4.77}, {"smiles": "CC[C@@]1(O)C(=O)OCc2c1cc1n(c2=O)Cc2cc3c(CN(C)C)c(O)ccc3nc2-1", "Potency": "7.57 µM (active)"}, {"smiles": "COc1ccccc1OCCNCC(O)COc1cccc2[nH]c3ccccc3c12", "note": "(stereo not given)", "activity, negative = inhibition": -22.8}, {"smiles": "CC(C)NCC(O)c1ccc(O)c(O)c1", "note": "(stereo not given)", "activity, negative = inhibition": 5.63}, {"smiles": "CC(=O)OCC(CCn1cnc2cnc(N)nc21)COC(C)=O", "activity, negative = inhibition": -8.93}]}]}
